Key:
[1] = tested on: Epidermal growth factor receptor (Homo sapiens), P00533 [T790M]; details: at 1 µM
[2] = tested on: Epidermal growth factor receptor (Homo sapiens), P00533 [L858R,T790M]; details: at 0.1 µM
[3] = tested on: Epidermal growth factor receptor (Homo sapiens), P00533 [L858R,T790M]; details: at 1 µM
[4] = biological target: Ephrin type-A receptor 2 (Homo sapiens) (UniProt P29317); details: at 0.1 µM
[5] = biological target: Ephrin type-A receptor 2 (Homo sapiens) (UniProt P29317); details: at 1 µM
[6] = biological target: T1, Ephrin type-A receptor 3 (Homo sapiens) (UniProt P29320); details: at 0.1 µM
T1 sequence (whole entry): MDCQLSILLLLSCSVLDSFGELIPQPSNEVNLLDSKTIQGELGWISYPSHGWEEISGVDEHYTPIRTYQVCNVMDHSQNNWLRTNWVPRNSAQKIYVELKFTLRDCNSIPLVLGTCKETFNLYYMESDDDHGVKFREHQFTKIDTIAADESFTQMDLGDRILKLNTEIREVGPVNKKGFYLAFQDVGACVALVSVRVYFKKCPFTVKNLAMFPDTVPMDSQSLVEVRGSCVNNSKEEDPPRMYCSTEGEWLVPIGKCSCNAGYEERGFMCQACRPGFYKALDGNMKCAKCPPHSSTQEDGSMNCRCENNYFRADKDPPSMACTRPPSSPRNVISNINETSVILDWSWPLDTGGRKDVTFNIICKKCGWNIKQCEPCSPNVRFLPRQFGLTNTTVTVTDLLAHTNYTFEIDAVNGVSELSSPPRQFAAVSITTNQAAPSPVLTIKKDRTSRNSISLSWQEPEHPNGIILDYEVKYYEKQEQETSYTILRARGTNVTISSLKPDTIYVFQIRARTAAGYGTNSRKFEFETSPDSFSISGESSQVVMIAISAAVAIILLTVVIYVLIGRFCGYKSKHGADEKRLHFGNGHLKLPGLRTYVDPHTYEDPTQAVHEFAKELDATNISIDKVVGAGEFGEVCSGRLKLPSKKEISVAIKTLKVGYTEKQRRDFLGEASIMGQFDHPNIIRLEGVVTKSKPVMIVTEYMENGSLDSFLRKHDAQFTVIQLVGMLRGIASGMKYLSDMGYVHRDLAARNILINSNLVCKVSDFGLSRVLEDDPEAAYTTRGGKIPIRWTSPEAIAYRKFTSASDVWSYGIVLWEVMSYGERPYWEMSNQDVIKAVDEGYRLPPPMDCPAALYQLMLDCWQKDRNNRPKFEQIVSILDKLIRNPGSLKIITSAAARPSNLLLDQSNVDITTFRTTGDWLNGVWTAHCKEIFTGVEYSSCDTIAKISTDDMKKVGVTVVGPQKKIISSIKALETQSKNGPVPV

[7] = biological target: T1, Ephrin type-A receptor 3 (Homo sapiens); details: at 1 µM
[8] = biological target: Ephrin type-A receptor 4 (Homo sapiens) (UniProt P54764); details: at 0.1 µM
[9] = biological target: Ephrin type-A receptor 4 (Homo sapiens) (UniProt P54764); details: at 1 µM
[10] = biological target: T2, Ephrin type-B receptor 2 (Homo sapiens) (UniProt P29323); details: at 0.1 µM
T2 sequence (whole entry): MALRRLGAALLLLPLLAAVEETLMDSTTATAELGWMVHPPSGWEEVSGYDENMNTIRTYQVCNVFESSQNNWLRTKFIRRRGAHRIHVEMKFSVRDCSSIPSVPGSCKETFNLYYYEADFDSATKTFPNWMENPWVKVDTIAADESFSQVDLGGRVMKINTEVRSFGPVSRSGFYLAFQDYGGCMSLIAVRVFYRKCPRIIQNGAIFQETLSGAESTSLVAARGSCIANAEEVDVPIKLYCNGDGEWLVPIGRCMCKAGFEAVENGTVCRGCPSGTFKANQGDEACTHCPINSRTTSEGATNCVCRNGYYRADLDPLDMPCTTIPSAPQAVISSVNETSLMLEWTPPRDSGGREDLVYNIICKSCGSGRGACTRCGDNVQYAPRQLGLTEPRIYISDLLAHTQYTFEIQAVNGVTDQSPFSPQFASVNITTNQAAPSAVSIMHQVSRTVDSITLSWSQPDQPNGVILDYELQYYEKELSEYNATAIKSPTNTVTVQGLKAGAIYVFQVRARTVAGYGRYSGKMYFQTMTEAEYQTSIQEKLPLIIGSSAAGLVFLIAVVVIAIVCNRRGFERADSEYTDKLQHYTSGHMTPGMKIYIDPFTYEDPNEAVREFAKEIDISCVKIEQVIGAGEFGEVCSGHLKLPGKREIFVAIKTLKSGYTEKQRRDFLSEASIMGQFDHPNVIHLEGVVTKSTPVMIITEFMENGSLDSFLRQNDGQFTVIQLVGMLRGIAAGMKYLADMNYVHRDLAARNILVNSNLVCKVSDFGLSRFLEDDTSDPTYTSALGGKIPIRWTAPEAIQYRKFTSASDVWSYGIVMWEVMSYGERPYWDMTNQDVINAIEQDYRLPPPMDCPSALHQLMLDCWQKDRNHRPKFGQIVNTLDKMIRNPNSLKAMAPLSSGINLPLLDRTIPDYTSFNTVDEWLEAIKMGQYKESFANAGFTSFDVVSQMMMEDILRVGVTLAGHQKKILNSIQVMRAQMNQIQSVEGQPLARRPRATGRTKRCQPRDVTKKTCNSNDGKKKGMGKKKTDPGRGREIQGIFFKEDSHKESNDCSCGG

[11] = biological target: T2, Ephrin type-B receptor 2 (Homo sapiens); details: at 1 µM
[12] = biological target: T3, Ephrin type-B receptor 3 (Homo sapiens) (UniProt P54753); details: at 0.1 µM
T3 sequence (whole entry): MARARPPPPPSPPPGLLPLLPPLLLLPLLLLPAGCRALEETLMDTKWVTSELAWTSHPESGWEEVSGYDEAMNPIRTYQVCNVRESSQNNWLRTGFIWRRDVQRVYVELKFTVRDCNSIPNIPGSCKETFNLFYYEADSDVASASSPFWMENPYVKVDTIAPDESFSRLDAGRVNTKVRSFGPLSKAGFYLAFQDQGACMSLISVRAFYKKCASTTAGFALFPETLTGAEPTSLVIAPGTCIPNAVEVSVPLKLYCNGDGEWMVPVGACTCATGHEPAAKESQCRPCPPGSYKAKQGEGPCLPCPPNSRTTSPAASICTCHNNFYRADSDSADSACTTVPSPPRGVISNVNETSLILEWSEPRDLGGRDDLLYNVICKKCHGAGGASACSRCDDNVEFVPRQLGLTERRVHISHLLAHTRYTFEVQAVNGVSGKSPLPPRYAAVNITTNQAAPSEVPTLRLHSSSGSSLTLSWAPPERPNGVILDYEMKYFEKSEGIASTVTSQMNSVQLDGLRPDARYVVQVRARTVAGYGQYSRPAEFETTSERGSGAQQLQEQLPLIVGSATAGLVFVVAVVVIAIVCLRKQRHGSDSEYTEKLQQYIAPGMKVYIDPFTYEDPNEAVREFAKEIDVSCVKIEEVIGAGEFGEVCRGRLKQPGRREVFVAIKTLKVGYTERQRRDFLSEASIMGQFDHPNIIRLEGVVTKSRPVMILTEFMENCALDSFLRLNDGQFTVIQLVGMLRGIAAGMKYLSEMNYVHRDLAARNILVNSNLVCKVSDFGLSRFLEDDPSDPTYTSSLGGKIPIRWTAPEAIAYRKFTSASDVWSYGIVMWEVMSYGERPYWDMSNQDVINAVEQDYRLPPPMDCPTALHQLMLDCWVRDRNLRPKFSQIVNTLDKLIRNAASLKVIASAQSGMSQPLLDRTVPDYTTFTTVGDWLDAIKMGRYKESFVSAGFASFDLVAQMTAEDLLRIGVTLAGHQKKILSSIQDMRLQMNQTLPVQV

[13] = biological target: T3, Ephrin type-B receptor 3 (Homo sapiens); details: at 1 µM
[14] = biological target: T4, Ephrin type-B receptor 4 (Homo sapiens) (UniProt P54760); details: at 0.1 µM
T4 sequence (whole entry): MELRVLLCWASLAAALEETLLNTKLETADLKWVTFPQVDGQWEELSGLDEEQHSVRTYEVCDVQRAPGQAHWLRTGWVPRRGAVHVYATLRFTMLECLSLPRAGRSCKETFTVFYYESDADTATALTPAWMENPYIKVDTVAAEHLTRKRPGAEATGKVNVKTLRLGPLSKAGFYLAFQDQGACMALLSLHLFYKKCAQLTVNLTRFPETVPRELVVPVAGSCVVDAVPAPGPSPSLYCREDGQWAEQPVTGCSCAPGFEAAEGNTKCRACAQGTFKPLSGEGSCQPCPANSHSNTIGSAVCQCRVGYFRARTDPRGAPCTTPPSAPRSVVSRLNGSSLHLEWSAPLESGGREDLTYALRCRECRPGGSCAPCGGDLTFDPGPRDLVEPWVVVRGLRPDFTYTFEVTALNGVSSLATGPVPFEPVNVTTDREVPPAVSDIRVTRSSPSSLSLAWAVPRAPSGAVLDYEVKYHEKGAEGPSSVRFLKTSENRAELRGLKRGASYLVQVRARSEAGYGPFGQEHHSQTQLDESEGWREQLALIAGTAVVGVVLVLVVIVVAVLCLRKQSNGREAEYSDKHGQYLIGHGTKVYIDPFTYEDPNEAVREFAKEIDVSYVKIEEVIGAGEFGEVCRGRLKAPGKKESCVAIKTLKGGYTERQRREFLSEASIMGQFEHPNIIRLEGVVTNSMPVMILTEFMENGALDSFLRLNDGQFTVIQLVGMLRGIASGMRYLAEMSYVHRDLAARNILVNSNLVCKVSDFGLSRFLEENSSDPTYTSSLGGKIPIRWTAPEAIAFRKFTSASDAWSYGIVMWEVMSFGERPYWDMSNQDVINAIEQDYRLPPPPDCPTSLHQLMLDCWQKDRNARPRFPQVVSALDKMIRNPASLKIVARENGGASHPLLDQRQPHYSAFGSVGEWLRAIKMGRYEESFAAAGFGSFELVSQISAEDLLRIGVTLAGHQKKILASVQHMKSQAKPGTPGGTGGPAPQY

[15] = biological target: T4, Ephrin type-B receptor 4 (Homo sapiens); details: at 1 µM
[16] = biological target: Receptor tyrosine-protein kinase erbB-2 (Homo sapiens) (UniProt P04626); details: at 0.1 µM
[17] = biological target: Receptor tyrosine-protein kinase erbB-2 (Homo sapiens) (UniProt P04626); details: at 1 µM
[18] = biological target: Receptor tyrosine-protein kinase erbB-4 (Homo sapiens) (UniProt Q15303); details: at 0.1 µM
[19] = biological target: Receptor tyrosine-protein kinase erbB-4 (Homo sapiens) (UniProt Q15303); details: at 1 µM
[20] = biological target: Tyrosine-protein kinase Fer (Homo sapiens) (UniProt P16591); details: at 0.1 µM;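 also: reported figures are averaged percent inhibition of FER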

Chain of Receptor tyrosine-protein kinase erbB-2 (Homo sapiens) (P04626 whole entry): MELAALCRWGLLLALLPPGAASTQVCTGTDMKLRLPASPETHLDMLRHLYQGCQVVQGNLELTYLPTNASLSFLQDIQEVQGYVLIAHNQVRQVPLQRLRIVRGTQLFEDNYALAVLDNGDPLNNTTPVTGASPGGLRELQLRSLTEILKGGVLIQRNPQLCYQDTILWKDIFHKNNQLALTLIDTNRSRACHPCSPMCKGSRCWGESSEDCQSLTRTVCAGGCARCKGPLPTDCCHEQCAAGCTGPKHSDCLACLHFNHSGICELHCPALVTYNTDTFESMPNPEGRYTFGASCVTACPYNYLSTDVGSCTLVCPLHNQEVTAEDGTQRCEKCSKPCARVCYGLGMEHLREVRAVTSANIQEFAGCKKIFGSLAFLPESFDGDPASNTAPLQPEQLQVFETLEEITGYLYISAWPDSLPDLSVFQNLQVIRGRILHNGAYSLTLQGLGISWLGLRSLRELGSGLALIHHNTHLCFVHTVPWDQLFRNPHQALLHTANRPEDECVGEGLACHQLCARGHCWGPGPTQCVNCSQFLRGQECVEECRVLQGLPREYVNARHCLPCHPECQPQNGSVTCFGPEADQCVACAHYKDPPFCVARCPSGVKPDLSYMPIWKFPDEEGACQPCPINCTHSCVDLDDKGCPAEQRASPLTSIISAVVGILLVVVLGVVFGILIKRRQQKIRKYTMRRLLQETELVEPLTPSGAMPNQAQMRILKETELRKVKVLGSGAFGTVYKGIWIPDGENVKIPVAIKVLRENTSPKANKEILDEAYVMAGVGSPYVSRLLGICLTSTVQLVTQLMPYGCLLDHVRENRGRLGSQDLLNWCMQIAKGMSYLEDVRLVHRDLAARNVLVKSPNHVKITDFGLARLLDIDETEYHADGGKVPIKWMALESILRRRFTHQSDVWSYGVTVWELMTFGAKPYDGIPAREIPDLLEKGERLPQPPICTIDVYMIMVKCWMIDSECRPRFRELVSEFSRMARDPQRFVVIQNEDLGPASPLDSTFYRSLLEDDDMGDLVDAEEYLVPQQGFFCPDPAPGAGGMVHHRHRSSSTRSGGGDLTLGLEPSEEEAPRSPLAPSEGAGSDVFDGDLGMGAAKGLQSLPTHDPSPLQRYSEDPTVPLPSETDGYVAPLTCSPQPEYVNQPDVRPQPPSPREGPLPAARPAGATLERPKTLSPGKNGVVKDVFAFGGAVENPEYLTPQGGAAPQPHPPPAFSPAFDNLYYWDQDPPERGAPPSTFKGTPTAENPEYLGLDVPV
Chain of Ephrin type-A receptor 4 (Homo sapiens) (P54764 whole entry): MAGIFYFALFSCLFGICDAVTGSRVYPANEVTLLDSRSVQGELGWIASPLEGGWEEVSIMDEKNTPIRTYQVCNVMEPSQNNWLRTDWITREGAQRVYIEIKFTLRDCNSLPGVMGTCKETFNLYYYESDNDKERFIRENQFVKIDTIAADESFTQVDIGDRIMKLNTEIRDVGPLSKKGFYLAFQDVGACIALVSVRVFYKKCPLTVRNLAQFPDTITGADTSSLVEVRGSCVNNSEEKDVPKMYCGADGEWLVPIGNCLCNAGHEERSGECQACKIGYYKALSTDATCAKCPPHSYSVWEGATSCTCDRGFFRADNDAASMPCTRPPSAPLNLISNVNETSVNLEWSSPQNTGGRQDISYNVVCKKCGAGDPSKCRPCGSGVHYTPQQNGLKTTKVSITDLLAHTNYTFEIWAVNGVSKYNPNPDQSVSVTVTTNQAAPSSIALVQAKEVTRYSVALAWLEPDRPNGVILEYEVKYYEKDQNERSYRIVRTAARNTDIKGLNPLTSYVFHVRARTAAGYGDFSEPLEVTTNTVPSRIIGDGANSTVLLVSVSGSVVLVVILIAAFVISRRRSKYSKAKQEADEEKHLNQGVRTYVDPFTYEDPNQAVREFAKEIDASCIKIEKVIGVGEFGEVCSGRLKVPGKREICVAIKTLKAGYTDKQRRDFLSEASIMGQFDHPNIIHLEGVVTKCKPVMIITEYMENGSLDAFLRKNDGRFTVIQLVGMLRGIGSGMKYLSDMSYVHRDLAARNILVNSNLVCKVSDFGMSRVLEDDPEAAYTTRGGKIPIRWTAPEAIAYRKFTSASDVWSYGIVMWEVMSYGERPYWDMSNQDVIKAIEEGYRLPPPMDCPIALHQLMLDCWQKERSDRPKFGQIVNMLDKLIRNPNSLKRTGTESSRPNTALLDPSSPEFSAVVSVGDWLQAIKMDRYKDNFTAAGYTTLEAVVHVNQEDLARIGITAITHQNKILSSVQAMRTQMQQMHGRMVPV
Chain of Epidermal growth factor receptor (Homo sapiens), P00533 [T790M] (P00533 whole entry T790M): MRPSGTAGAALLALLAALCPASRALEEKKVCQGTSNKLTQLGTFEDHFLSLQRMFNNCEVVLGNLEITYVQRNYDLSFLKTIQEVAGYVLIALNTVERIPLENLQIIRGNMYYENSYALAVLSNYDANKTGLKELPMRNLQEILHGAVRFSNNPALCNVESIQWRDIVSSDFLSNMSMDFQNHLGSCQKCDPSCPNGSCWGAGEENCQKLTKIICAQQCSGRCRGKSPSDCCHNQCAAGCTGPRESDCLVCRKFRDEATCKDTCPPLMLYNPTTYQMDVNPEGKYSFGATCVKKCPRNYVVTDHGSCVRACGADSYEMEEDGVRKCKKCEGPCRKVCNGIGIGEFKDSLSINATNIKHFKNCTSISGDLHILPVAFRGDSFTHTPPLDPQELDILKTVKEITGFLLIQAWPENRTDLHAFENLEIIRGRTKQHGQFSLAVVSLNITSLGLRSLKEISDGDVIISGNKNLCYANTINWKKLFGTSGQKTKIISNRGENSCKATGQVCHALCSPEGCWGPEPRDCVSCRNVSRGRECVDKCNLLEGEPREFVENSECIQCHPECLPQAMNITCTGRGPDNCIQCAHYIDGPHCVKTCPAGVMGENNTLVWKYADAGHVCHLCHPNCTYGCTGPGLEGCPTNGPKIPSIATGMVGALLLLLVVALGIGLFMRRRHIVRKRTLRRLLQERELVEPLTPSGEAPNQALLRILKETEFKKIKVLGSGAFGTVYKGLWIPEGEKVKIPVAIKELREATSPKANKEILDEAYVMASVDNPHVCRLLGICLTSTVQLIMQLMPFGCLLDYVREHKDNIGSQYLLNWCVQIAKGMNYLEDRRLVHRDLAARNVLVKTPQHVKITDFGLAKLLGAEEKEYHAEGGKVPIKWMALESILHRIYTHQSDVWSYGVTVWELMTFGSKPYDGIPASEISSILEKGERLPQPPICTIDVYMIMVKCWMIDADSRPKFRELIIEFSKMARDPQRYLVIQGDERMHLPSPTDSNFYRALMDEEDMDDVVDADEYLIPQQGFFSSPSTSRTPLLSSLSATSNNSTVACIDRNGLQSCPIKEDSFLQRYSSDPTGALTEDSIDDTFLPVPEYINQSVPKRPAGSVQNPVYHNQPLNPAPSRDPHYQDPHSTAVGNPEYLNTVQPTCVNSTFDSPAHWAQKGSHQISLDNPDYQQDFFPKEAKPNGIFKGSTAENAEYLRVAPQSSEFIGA
Chain of Epidermal growth factor receptor (Homo sapiens), P00533 [L858R,T790M] (P00533 whole entry T790M/L858R, looked up): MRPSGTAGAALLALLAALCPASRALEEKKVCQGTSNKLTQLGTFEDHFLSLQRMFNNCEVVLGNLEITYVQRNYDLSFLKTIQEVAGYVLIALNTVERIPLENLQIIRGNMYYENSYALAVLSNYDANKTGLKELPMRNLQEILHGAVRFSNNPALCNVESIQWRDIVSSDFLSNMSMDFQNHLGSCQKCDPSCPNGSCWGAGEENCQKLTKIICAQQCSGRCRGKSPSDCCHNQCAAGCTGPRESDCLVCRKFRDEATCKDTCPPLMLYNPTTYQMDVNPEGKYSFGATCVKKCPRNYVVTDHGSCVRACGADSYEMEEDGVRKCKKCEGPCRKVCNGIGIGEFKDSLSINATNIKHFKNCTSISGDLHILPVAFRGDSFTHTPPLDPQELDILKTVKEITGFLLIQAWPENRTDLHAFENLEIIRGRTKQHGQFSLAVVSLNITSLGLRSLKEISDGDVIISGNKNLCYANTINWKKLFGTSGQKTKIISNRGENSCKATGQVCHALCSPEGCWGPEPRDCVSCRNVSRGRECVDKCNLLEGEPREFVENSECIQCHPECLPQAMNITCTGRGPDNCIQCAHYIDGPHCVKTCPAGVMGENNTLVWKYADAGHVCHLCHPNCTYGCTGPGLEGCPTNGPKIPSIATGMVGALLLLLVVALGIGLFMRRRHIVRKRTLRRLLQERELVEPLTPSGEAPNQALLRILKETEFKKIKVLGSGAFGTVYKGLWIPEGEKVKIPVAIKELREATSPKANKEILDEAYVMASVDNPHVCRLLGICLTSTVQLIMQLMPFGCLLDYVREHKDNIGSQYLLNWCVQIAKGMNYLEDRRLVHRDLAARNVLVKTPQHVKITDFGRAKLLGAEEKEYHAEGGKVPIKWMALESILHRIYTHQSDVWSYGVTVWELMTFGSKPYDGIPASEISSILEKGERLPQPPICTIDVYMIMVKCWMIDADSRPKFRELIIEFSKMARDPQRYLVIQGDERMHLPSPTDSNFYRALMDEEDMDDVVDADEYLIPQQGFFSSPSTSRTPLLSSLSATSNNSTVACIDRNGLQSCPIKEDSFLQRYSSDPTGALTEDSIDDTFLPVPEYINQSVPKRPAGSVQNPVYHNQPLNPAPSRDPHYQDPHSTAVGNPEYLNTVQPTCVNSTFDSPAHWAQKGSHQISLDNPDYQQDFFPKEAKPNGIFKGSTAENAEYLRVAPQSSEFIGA

Row | Compound | inhibition [1] [%] | inhibition [2] [%] | inhibition [3] [%] | inhibition [4] [%] | inhibition [5] [%] | inhibition [6] [%] | inhibition [7] [%] | inhibition [8] [%] | inhibition [9] [%] | inhibition [10] [%] | inhibition [11] [%] | inhibition [12] [%] | inhibition [13] [%] | inhibition [14] [%] | inhibition [15] [%] | inhibition [16] [%] | inhibition [17] [%] | inhibition [18] [%] | inhibition [19] [%] | inhibition [20] [%]
1 | Fc1cccc(COc2ccc(Nc3ncncc3C#Cc3ccccc3)cc2Cl)c1 | 3.85 | 3.98 | 5.02 | 4.2 | 0.3 | 4.46 | 4.68 | 9.27 | 13.1 | 8.04 | 11.3 | 4.96 | 3.65 | 1.3 | 2.18 | 3.69 | 4.08 | 9.32 | 19 | 2.19
2 | NS(=O)(=O)c1cccc(N/C=C2\C(=O)Nc3ccccc32)c1 | 1.35 | 2.94 | 5.43 | 0.86 | 1.68 | 3.01 | 3.78 | 7.61 | 3.9 | 9.06 | 10.8 | 5.46 | 2.58 | 4.23 | 3.73 | 1.3 | -0.02 | 13.3 | 14.6 | 3.91
3 | COc1cc(N2CCN(C(C)C)CC2)ccc1Nc1nc(Nc2cccc(F)c2C(=O)O)c2cc[nH]c2n1 | 24.9 | 9.68 | 48.9 | 0.65 | -0.38 | 2.98 | 6.01 | 8.47 | 11.2 | 9.96 | 12.6 | 3.69 | 6.24 | 2.82 | 2.84 | 3.72 | 5.93 | 11.7 | 11.2 | 32.5
4 | NS(=O)(=O)c1ccc(N/N=C2\C(=O)Nc3cccc(CCc4ccncc4)c32)cc1 | 0.76 | -0.13 | 1.83 | -2.9 | -1.98 | 0.59 | 0.71 | 3.79 | 5.47 | 4.47 | 5.15 | 2.41 | 2.85 | 1.21 | 0.87 | -0.81 | 3.74 | 4.66 | 8.01 | 4.04
5 | Cn1c(-c2nonc2N)nc2cnccc21 | 0.67 | -1.07 | -0.94 | 1.97 | 1.07 | 6.89 | 4.47 | 7.88 | 4.19 | 4.59 | 3.92 | 3.54 | 4.62 | 2.84 | 2 | 4.78 | 3.42 | 14.9 | 17.3 | 3.92
6 | COc1cccc(Nc2nccc(-c3cnn4ncccc34)n2)c1 | 1.13 | 4.75 | 9.99 | 1.1 | 12.2 | 4.37 | 8.81 | 9.73 | 36.6 | 9.43 | 36 | 1.65 | -3.88 | 2.75 | 16.1 | -0.16 | 1.64 | 8.21 | 3.05 | 9.45

Reference: ChEMBL document CHEMBL1961873, “Compounds: GSK PKIS; Assays: Nanosyn kinase panel” (2012)
